# Assay outcomes: PubChem BioAssay, National Center for Advancing Translational Sciences (NCATS)
# Menin MLL FP TR: qHTS Assay for Inhibitors Targeting the Menin-MLL Interaction in MLL Related Leukemias: Competition With Texas Red Labeled MLL-derived Mutant Peptide; O00255; Menin + Texas Red MLL mutant peptide, fluorescence polarization; Potency, µM (titrated, usually from 61.6 µM), for inactives: top-dose FP activity change, negative = inhibition, most hits filed as inhibitors; hit rate 0.23% among 270,000; active = well fitted inhibition curve with a large enough effect in the polarisation, with a control signal flat, not every such curve was filed as active; inconclusive = small, poorly fitted or top-dose-only effect, or effect the other way, or a change in a side signal; inactive = no such curve, though single readings can be large or run the other way; the % refers to the polarisation; note: potency is the fitted concentration of half-maximal effect; % of control where 0% means no effect
# LMNA splice mod: qHTS Assay for Modulators of Lamin A Splicing | Potency, µM (doses to about 46.1 µM), for the others: top-dose ratio change, negative = inhibition, most hits filed as inhibitors | hit rate 0.01% among 200,000 | HeLa LMNA splicing GFP/RFP minigene ratio, 48 h; active = well fitted inhibition curve with a large enough effect in the signal ratio, with a control signal flat, not every such curve was filed as active; inconclusive = small, poorly fitted or top-dose-only effect, or effect the other way, or a change in a side signal; the % refers to the signal ratio; note: potency is the fitted concentration of half-maximal effect; % is set by controls: 0 for no effect and ±100 for the full control effect
#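 S3 HeLa stable clones carrying a lamin A-EGFP splicing minigene plus DsRed2 were seeded at 600 cells/well in Opti-MEM with 2% FBS, pin-dosed and incubated 48 h at 37°C. Acumen cytometry (488 nm) gave the GFP/RFP total-intensity ratio.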
# MLL CXXC-DNA inh: qHTS Fluorescence Polarization Assay for Inhibitors of MLL CXXC domain - DNA interaction; MLL-CXXC / FITC-HOXA9 DNA fluorescence polarization; Potency, µM (doses to about 115 µM), without a hit: at the highest dose activity change, negative = inhibition, hits mostly inhibitors; Histone-lysine N-methyltransferase 2A (Homo sapiens), Q03164; hit rate 0.037% among 290,000; active = well fitted inhibition curve with a large enough effect in the polarisation, with a control signal flat, not every such curve was filed as active; inconclusive = small, poorly fitted or top-dose-only effect, or effect the other way, or a change in a side signal; inactive = no such curve, though single readings can be large or run the other way; the % refers to the polarisation; note: potency is the fitted concentration of half-maximal effect
#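 Steps: dispense CXXC domain solution (7 uM) → pin compounds or unlabeled HOX-A9 DNA control → 5 min ambient → add FLSN-HOX-A9 solution (50 nM) → spin → 30 min ambient → fluorescence polarization. Tris pH 7.5/NaCl/DTT/BSA buffer.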
# Menin-MLL FL inh: qHTS Assay for Inhibitors Targeting the Menin-MLL Interaction in MLL Related Leukemias: Competition With Fluorescein Labeled MLL-derived Peptide; 290,000 tested, under 10 active; Fluorescence polarization, fluorescein-MLL peptide displacement from menin; AID 1766, 2009; FP activity change, % at 61.4 µM; active = well fitted curve in the direction sought with a large enough effect in the polarisation, not every such curve was filed as active; inconclusive = small, poorly fitted or top-dose-only effect, or effect the other way, or a change in a side signal; inactive = no such curve, though single readings can be large or run the other way; the % refers to the polarisation; note: % of control where 0% means no effect
# Epigenetic reg: Quantitative High-Throughput Screen for Regulators of Epigenetic Control | Potency, µM (series often up to 53.9 µM), without a hit: at the top dose GFP activation, most hits filed as activators | hit rate 0.2% among 280,000 | murine LDR cells, GFP reporter derepression, 30 h; active = well fitted activation curve with a large enough effect; inconclusive = small, poorly fitted or top-dose-only effect; note: potency is the fitted concentration of half-maximal effect; % of control where 0% means no effect; nearly all actives have a fitted effect of over 60% in size
#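 In this reporter-derepression format, murine cells bearing a silenced integrated CMV-GFP locus incubate with test compound (30 h, 37 C), then are washed and imaged; fluorescent objects of 20–120 um count as induced cells.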
# Numbers without * were called inactive; ? = inconclusive; nt = not tested or not shown; ! = not active in a repeat; [ ] = remark or other dose. A selection: hits, their analogues and other compounds. The true share with any hit is near 0.26%.
SMILES,Menin MLL FP TR,LMNA splice mod,MLL CXXC-DNA inh,Menin-MLL FL inh,Epigenetic reg
O=C(Nc1ccc(OC(=O)c2ccccc2)c(-c2nc3ccccc3s2)c1)c1ccccc1,18µM*,4%,51%,2,?
CCCCCCCCCCCC,2%,nt,nt,-5,nt
CN(c1ccccc1)S(=O)(=O)c1ccc(NC(=O)c2ccc(-c3ccccc3)cc2)cc1,28µM*,18%[0.0737 µM],31%,1,0%
CC(C)(C)OC(=O)CN1C(=O)S/C(=C\c2ccc(-c3cccc(C(=O)O)c3)o2)C1=O,?,nt,-12%,?,nt
N#C/C(=C\c1ccc(N2CCCCC2)o1)C(N)=O,-1%,?,?,?,7%
CC(C)OC(=O)CN1C(=O)S/C(=C/c2ccc(N3CCCCC3)o2)C1=O,nt,9%,?,?,11µM*
CCN1C(=S)SC(=O)C1=C1C=C(C)N(CCOC)C(C)=C1,8%,?,65%,?,8%
O=[N+]([O-])/C(=C\Nc1ccccc1Cl)S(=O)(=O)c1ccccc1,19%,?,20%,3,2%
C=CCN1c2ccccc2[C@]23C[C@@H](C(=O)OC)N(C(=O)COCc4ccccc4)C2=NC(C(=O)OC)=C(C(=O)OC)[C@H]13,-1%[11.7 µM],?,nt,0[11.7 µM],nt
CCC(=O)Nc1ccc2nc3c(=O)n(C)c(=O)n(C)c3nc2c1,nt,nt,nt,nt,0%
O=c1[nH]c2ccc([N+](=O)[O-])cc2nc1/C=C(\O)c1ccccc1,nt,nt,0%,?,6.3µM*
N#C/C(=C/c1ccc(O)cc1)c1nc(-c2ccc(-c3ccccc3)cc2)cs1,nt,nt,nt,nt,11µM*
CCN(c1ccccc1)S(=O)(=O)c1nnc(NC(=O)COc2cccc(C)c2)s1,nt,14%[46 µM],nt,nt,8.9µM*
Cc1ccc(/C=C(\C#N)C(=O)Nc2ccc(Br)cc2)o1,nt,nt,nt,nt,22µM*
Cc1ccc(CN2c3ccccc3-c3nc(SCC(=O)NCc4ccccc4)ncc3S2(=O)=O)cc1,nt,nt,nt,nt,0%
CCOC(=O)c1c(/N=C/N(C)C)sc(/C=N/Nc2ccccc2)c1-c1ccccc1Cl,?,?,?,5,-1%
CC[n+]1ccccc1/C=C1\Sc2ccc(C)cc2N1C,-1%,nt,?,24,nt
COc1ccc(-n2nc3cc(C)c(NC(=S)NC(=O)c4ccccc4C)cc3n2)cc1,22µM*,?,3%,2,0%
COc1ccc(/C=C(/C#N)c2nc(-c3ccc(-c4ccccc4)cc3)cs2)cc1,nt,nt,nt,nt,-2%
COc1ccccc1OC(C)C(=O)Nc1ccc(-c2nc3ccccc3s2)cc1 (stereo not drawn),nt,12%[46 µM],nt,nt,35µM*
COc1ccc(C(=O)Nc2ccc(NC(=O)c3cccs3)cc2)cc1Cl,7.1µM*,-3%,3%,4,0%
N[C@@H](COC(c1cccc(F)c1)c1ccccc1OCc1ccccc1)C(=O)O (stereo partly drawn),-20%,nt,nt,-1,nt
CCCN(CCC)CC(O)Cn1cc(/C=C/C(=O)c2ccc(Br)cc2)c2ccccc21 (stereo not drawn),nt,nt,nt,nt,16µM*
COC(=O)c1ccccc1S(=O)(=O)N1CCc2nc(-c3ccc(OC)cc3C)c3c(c2C1)CO[C@@H](c1ccccc1)C3,-6%[11.7 µM],-5%[9.22 µM],nt,1[11.7 µM],nt
Cc1noc(C)c1-c1ccc2ncnc(NCCN3CCOCC3)c2c1,9%,10µM*,nt,3,nt
SMILES,Menin MLL FP TR,LMNA splice mod,MLL CXXC-DNA inh,Menin-MLL FL inh,Epigenetic reg
CCOC(=O)N1CCN(Cc2ccccn2)CC1,-12%,-2%,-1%,2,-1%
CCCCC(=O)OCC(=O)[C@]1(O)Cc2c(O)c3c(c(O)c2[C@H](OC2CC(NC(=O)C(F)(F)F)C(O)C(C)O2)C1)C(=O)c1c(OC)cccc1C3=O (stereo partly drawn),28µM*,?,-3%,-19,nt
CC1=CC(C#N)(C#N)C(C#N)(C#N)C(c2ccccc2)N1 (stereo not drawn),-7%,2%,40µM*,?,-2%
C/C(O)=C/c1nc2ccccc2[nH]c1=O,-4%,-13%,-5%,3,-2%
CCN1C(=S)SC(=O)C1=C1C=C(C)N(CCO)C(C)=C1,1%,-1%,125%,?,14µM*
CC(C)C(=O)NC(c1ccco1)c1ccc2cccnc2c1O (stereo not drawn),-12%,?,-3%,2,3.5µM*
COc1cc(/C=C(\C#N)c2nc3ccccc3[nH]2)cc(Cl)c1OCc1ccccc1Cl,nt,nt,nt,nt,11µM*
O=C(Cn1c2ccccc2c(=O)c2ccccc21)N/N=C/c1ccc(N2CCCC2)c([N+](=O)[O-])c1,0%,-13%,18%,-3,-1%
Cc1ccc(-c2cc(C(=O)N/N=C/c3ccc([N+](=O)[O-])o3)c3ccccc3n2)o1,nt,nt,6%,nt,nt
O=C(Cn1c2ccccc2c(=O)c2ccccc21)N/N=C/c1cc([N+](=O)[O-])ccc1N1CCCCCC1,-1%,8%,1%,5,20µM*
COc1cc2nc(=S)n3[nH]c(COc4ccccc4C)nc3c2cc1OC,?,-15%,3%,-1,-3%
COc1ccc(N2CCN(S(=O)(=O)c3ccc(OC)c(-c4noc(C)n4)c3)CC2)cc1,nt,nt,nt,nt,5µM*
COc1ccc(OCC(O)CN2CCN(c3ccc(OC)cc3)CC2)cc1 (stereo not drawn),35µM*,nt,-6%,-28,nt
CCc1nc(-c2cc(S(=O)(=O)N3CCN(c4ccccc4F)CC3)ccc2OC)no1,nt,nt,nt,nt,4%
